# Assay outcomes as filed in PubChem.
# Only some compounds are listed: those with a hit (about 2.4% of all), similar ones and a draw of the others.
# TDP1 inh: qHTS Assay for Inhibitors of Tyrosyl-DNA Phosphodiesterase (TDP1); Potency, µM (series often up to 130 µM), for the others: at the highest dose activity change, negative = inhibition, actives largely listed as inhibitors; AID 485290, 2010; Tyrosyl-DNA phosphodiesterase 1 (Homo sapiens), Q9NUW8; 0.28% of 350,000 active; recombinant TDP1, AlphaScreen DNA substrate cleavage; further: on the % scale 0 is the no-effect control and ±100 the full control effect; nearly all actives have a fitted effect of over 40% in size
#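 E. coli-derived human Tdp1, 1 nM final. Cpd preinc 15 min RT; substrate 15 nM final, 5 min RT; AS bead mix 10 ug/ml final, 10 min RT. Signal loss = tyrosine-FITC cleavage. No-enzyme wells = max signal.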
# POLH inh: qHTS for Inhibitors of Polymerase Eta | AID 588591, 2011 | recombinant Pol eta, fluorescent DNA replication assay | 1.2% of 390,000 active | DNA polymerase eta (Homo sapiens), Q9Y253 | Potency, µM (highest dose often 114 µM), inactives show top-dose activity change, negative = inhibition, usual class: inhibitors; further: on the % scale 0 is the no-effect control and ±100 the full control effect
# Target sequence (Q9Y253 whole entry, looked up): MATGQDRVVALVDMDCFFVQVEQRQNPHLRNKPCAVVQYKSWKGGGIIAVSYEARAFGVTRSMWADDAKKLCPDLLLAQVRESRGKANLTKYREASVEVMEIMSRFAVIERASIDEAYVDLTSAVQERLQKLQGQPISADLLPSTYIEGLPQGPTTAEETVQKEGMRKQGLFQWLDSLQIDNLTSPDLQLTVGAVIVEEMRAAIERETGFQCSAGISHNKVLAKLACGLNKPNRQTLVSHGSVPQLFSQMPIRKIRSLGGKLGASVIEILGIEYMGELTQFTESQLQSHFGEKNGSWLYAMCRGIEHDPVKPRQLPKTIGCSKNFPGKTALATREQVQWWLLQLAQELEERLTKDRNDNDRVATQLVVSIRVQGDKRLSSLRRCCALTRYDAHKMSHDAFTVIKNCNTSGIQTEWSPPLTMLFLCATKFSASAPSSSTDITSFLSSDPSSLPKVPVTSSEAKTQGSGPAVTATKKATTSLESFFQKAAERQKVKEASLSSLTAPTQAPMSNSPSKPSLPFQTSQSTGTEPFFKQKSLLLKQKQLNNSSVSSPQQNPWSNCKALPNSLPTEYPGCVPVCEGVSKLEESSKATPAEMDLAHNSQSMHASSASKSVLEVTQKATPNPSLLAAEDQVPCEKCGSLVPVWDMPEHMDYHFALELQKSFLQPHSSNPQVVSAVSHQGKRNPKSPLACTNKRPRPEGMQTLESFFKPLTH
#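 Pol eta at 10 nM preincubated with compounds 15 min at room temperature; reaction started with fluorescent substrate (50 nM final) and read kinetically at 0 and 10 min.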
# Pol kappa inh: qHTS for Inhibitors of Polymerase Kappa. AID 588579, 2011. purified Pol kappa, fluorescent DNA synthesis assay, 10 min. DNA polymerase kappa (Homo sapiens), Q9UBT6. 0.53% of 400,000 active. Potency, µM (doses to about 107 µM), inactives show top-dose activity, negative = inhibition, most hits filed as inhibitors; further: on the % scale 0 is the no-effect control and ±100 the full control effect
#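 Enzyme at 10 nM met test compounds for 15 min at room temperature. Substrate addition (50 nM final) began the reaction, which was monitored by fluorescence at 0 and 10 min.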
# Pol beta inh: qHTS Assay for Inhibitors of DNA Polymerase Beta. P06746. Pol beta primer extension/strand displacement, fluorescence kinetic. 1.3% of 340,000 active. Potency, µM (highest dose often 114 µM), inactives show at the highest dose activity change, negative = inhibition, most hits filed as inhibitors; further: on the % scale 0 is the no-effect control and ±100 the full control effect
#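 Values derive from four-parameter Hill fits of normalized kinetic data: reads at 0 and 10 min following addition of 50 nM substrate to 10 nM Pol beta preincubated 15 min with compound.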
# Pol iota inh: qHTS for Inhibitors of Polymerase Iota. DNA polymerase iota (Homo sapiens), Q9UNA4. Pol iota fluorescent replication assay, 10 min. Potency, µM (highest dose often 115 µM), for inactives: top-dose activity, negative = inhibition, usual class: inhibitors. 1% of 390,000 active
#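 Fluorescent replication assay read twice, at 0 min and 10 min after adding 50 nM (final) substrate. Enzyme (10 nM) and compounds were first incubated 15 min at room temperature; enzyme-free buffer wells were negative controls.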
# * marks the source's active call; other numbers are inactive results; ? = inconclusive; · = no result shown; ! = not confirmed by another sample; [ ] = dose if it differs, or a comment. The call rests on the fitted dose curve; in most records, active means well fitted curve in the direction sought with a large enough effect; inconclusive means small, poorly fitted or top-dose-only effect, or another doubt; inactive means no such curve, though single readings can be large; an effect the other way counts as inactive or inconclusive. Potency means the concentration at half of the fitted maximal effect.
SMILES,TDP1 inh,POLH inh,Pol kappa inh,Pol beta inh,Pol iota inh
Cc1oc2ccc(O)c(CN3CCCC(C)C3)c2c1C(=O)Nc1ccccc1 (centres undefined),-4%,-29%,16%,2%,12%
O=C(/C=C\c1ccco1)Oc1cccc2cccnc12,?,-16%,?,22µM*,25µM*
Cc1cc(C)c(C)c(S(=O)(=O)N[C@@H](C)C(=O)OCc2cc(=O)n3cc(Br)ccc3n2)c1C,-1%,?,?,8.9µM*,50µM*
CCc1nc2cccnc2n1-c1ccc(CC(=O)O)cc1,·,50µM*,-24%,-1%,64%
c1cnc2nc(-c3ccc4c(c3)OCO4)cn2c1,3%,-8%,-16%,2%,46%
COc1ccc(Br)cc1CNc1ccc(O)cc1,12%,7%,-11%,3%,2.8µM*
O=C(NCc1ccco1)c1cc(-c2ccco2)on1,2%,3%,-15%,17%,89µM*
CCC(C)[C@H](NC(=O)N1CC(=O)Nc2ccccc21)C(=O)N1CCC[C@H]1C(=O)O (some centres undefined),·,-18%,11%,3%,79µM*
O=S(=O)(c1cccc(F)c1)N1CCN(c2nc(-c3cccs3)nc3ccccc23)CC1,·,·,7%,·,20%
CN(C)Cc1cc(O)c(CN(C)C)cc1O,?,79µM*,16µM*,10µM*,7.1µM*
CCOc1ccc(-c2nnc(SCc3nc4ccccc4[nH]3)n2N)cc1,-9%,-6%,0%,50µM*,?
Cc1ccc(NC(=O)Cn2c(=O)n(Cc3ccccc3)c(=O)c3c2c2cc(C)ccc2n3C)cc1,3%,-27%,-5%[60.1 µM],-20%,12%
CCn1c2ccccc2c2nnc(SCc3ccc(C(=O)OC)o3)nc21,-2%,-10%,-6%,35µM*,3%
CSCc1c(C(=O)OCC(=O)c2ccc[nH]2)oc2ccccc12,-2%,?,?,·,50µM*
CC1OC(CC(=O)O)CC2=C1C(=O)c1c(O)cccc1C2=O (centres undefined),·,25µM*,-32%,·,3.2µM*
COc1ccc(CNc2ncnc3ccc(-c4ccccc4CN(C)C)cc23)c(OC)c1,16%[56.1 µM],·,-6%[60.1 µM],·,·
CN1C(C(=O)Nc2ccccn2)C(=O)c2sc(Cl)cc2S1(=O)=O (centres undefined),4%,·,-10%[60.1 µM],·,·
Cc1ccc(/C=C/c2nc3ccccc3n2S(=O)(=O)c2cccc(Cl)c2)cc1,1%,-8%,-5%[60.1 µM],-12%,-28%
NS(=O)(=O)c1ccc(NC(=O)c2nc(S(=O)(=O)Cc3ccccc3F)ncc2Cl)cc1,·,·,-1%,·,76%
Cc1ccc(-c2nn(CCC(=O)O)cc2/C=C\C(=O)c2ccc(Br)cc2)cc1,0%,79µM*,4%,-23%,40µM*
CCCCCN1N=C(C)CC1=O,-2%,-8%,1%,5%,1.1µM*
CCOc1ccc(S(=O)(=O)NCC(c2ccc(N(C)C)cc2)N2CCCC2)cc1 (centres undefined),9%,-14%,-1%[60.1 µM],-12%,10%
CC(C)COc1ccc(C(=O)Nc2ccc(S(=O)(=O)Nc3ncccn3)cc2)cc1,3%[2.28 µM],-18%,2%,13%,2%
N#Cc1ccsc1NC(=O)CSc1nnc(NC2CC2)s1,·,-21%,·,·,·
Cc1ccc(NC(=O)CN2C(=O)S/C(=C\c3cc(C)n(-c4ccc(C(=O)O)cc4)c3C)C2=O)cc1,-10%,79µM*,-5%,79µM*,?
SMILES,TDP1 inh,POLH inh,Pol kappa inh,Pol beta inh,Pol iota inh
Cc1cccc(NC(=O)CSc2nc3ccc(NC(=O)c4ccco4)cc3s2)c1,-2%,?,-6%,?,?
Cc1ccc2nc(-c3ccc(NC(=O)CSc4nccc(=O)[nH]4)cc3)sc2c1,2%,-17%,-12%,35µM*,95%
CC(C)(C)NC(=O)COC(=O)c1cc(F)c(F)cc1Cl,3%,-4%,-7%,1%,19%
C=CCOc1ccc(/C=C2\SC(=S)N(NS(=O)(=O)c3ccc(C)cc3)C2=O)cc1,·,50µM*,-11%,?,?
CCOC(=O)c1ccc(N2CSC3=C(C#N)C(c4ccc(OC)cc4OC)CC(=O)N3C2)cc1 (centres undefined),8%,-9%,-20%,0%,-2%
CCN1C(=O)c2cccc3c(Cl)ccc(c23)C1=O,-3%,3%,5%,12%,109%
COc1ccc(/C=C2/Sc3ccc(C(=O)N4CCOCC4)cc3NC2=O)cc1OC,2%,-7%,14%,-2%,-19%
COc1cc(-c2nnc(COC(=O)c3ccc([N+](=O)[O-])o3)o2)cc(OC)c1OC,·,79µM*,·,·,·
COc1ccc(OC)c(NC(=O)C(OC(=O)CNC(=O)c2ccccc2)c2ccccc2)c1 (centres undefined),1%,·,·,·,·
CCOC(=O)c1cnn(-c2cccc(Cl)c2)c1C1CCN(C(=O)OC(C)(C)C)CC1,5%,-26%,-9%,?,7%
CCOC(=O)c1cc(-c2ccc(OC)cc2)n(CCC(=O)Nc2cccc(C(C)=O)c2)c1C,4%,-3%,-14%[60.1 µM],-7%,-7%
Cc1ccc2c(N)c(C)ccc2c1,5%,-4%,-10%,15%,14%
CCCN1CCC(=O)N(CCN=[N+]=[N-])CC1,·,5%,-2%,32µM*,-29%
CCOc1cc(/C=N/Nc2nnc(C)n2N)ccc1OC(C)=O,·,-16%,-25%,?,2.8µM*
Cc1ccccc1-n1nc2c(c1NC(=O)c1c(-c3ccccc3Cl)noc1C)CSC2,6%,10%,-15%,25%,79µM*
O=C(NCc1ccc(F)cc1)n1c(-c2ccccc2)c(P(=S)(c2ccccc2)c2ccccc2)c2ccccc21,-2%,·,·,·,·
Cc1c2ccccc2nc2c(F)c(NCCO)c(F)c(F)c12,0%,?,79µM*,?,?
C=C1C(=O)O[C@@H]2C[C@@H](C)[C@@H]3C=CC(=O)[C@@]3(C)[C@@H](OC(C)=O)[C@H]12,-1%,45µM*,2%,-4%,?
CCOC(=O)C1=C(O)/C(=C/c2ccc(OCC(=O)O)c(OCC)c2)SC1=Nc1ccccc1,-2%,-3%,-10%,0%,127%
O=C(Nc1ccc2oc(-c3ccncc3)nc2c1)c1ccc([N+](=O)[O-])o1,4%[0.0935 µM],?,-10%,?,?
C/C(=N\NC(=O)c1ccc(N2CCCC2=O)cc1)c1ccc(O)cc1O,1%,-4%,-21%,-2%,45µM*
Cc1ccc(C)c(S(=O)(=O)N(C)Cc2cccs2)c1,79µM*,-10%,-9%,·,1%
